# From PubChem BioAssay (Tox21)
# Calls of active or inactive are those of the source. The call rests on the fitted dose curve; in most records, active means well fitted curve in the direction sought with a large enough effect in the repeat runs; inconclusive means weak or mixed curves; inactive means flat fitted curve, though single readings scatter.
# Test: qHTS assay to test for compound auto fluorescence at 590 nm (red) in HEK293 cell free culture (AID 720683)
# Conditions: cell-free medium autofluorescence, Ex540/Em590 red; series mostly up to 91.3 µM
# How it was run: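 Cell-free wells of DMEM with 10% FBS received compound, and intrinsic fluorescence was read at excitation/emission 540/590 nm. Values expressed as equivalence to Rose Bengal sodium.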
# On the % scale 0 is the no-effect control and ±100 the full control effect.
Compound,outcome,"fluorescence, % of fluorescent control"
Clc1cc(Cl)c(Cl)nc1Cl,inactive,
C=COC(=O)C(C)(CC)CCC(C)C (stereo not drawn),inactive,
CC1=NS(=O)(=O)c2cc(Cl)ccc2N1,inactive,
Cc1ccc(C(=O)c2ccc(CC(=O)O)n2C)cc1,,0.0035% [at 18.6 µM] (inactive)
CN(C)CCN(C)CCN(C)C,inactive,
CN(C)[C@@H]1C(=O)C(C(=O)NCN2CCCC2)=C(O)[C@@]2(O)C(=O)C3=C(O)c4c(O)cccc4[C@@](C)(O)C3C[C@@H]12 (stereo partly drawn),inactive,
CO[C@@]1(NC(=O)C(C(=O)O)c2ccc(O)cc2)C(=O)N2C(C(=O)O)=C(CSc3nnnn3C)CO[C@@H]21 (stereo partly drawn),,0.0003% [at 18.6 µM] (inactive)
COc1cc(C(=O)NCc2ccc(OCCN(C)C)cc2)cc(OC)c1OC,,0.0108% [at 18.6 µM] (inactive)
NO,inactive,
O=C(CO)[C@@H](O)[C@H](O)[C@H](O)CO,inactive,
CC1=NN(c2cccc(S(=O)(=O)O)c2)C(=O)C1,inactive,
O=C(c1ccccc1)C1(O)CCCCC1,inactive,
CCCCCCCCCCCCCCCCCCO,inactive,
OCCc1ccccn1,inactive,
Nc1ccn([C@@H]2O[C@H](CO)[C@@H](O)C2O)c(=O)n1 (stereo partly drawn),inactive,
COCCOC[C@H](CC1(C(=O)NC2CCC(C(=O)O)CC2)CCCC1)C(=O)Oc1ccc2c(c1)CCC2 (stereo partly drawn),inactive,
COc1cc(-c2ccc(=O)[nH]n2)ccc1OC(F)F,inactive,
CCCCc1ccc2c(n1)[C@@H](c1ccc(OC)cc1C[C@H](C)C(=O)O)[C@H](C(=O)O)[C@H]2c1ccc2c(c1)OCO2,inactive,
